The first assay has as its system RARb:RXRa (NR concentration 270 nM, RXRa partner concentration 90 nM). Briefly: PBM binding z-score (relative to random genomic background probes); higher = stronger binding; sequences stand for … in GC…GCGATTGACAGCGTAGAATGAAGG
An outline of the steps: (§1)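 Ligand-free nuclear receptor dimers were applied to custom Agilent 4×180K protein-binding microarrays whose double-stranded probes carried direct-repeat seeds, single-nucleotide variants, half-site ablations and random human genomic background sequences in 34-nt variable regions. Incubation lasted 1 h. Binding z-scores were computed against the random background probes from regression-normalized fluorescence.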
In turn, CATGCTAGGTCAATGGTCAGCTAAAGCAGCTCGC gave a PBM binding z-score of 3.87.
Turning to TTACCAAGGTGAAGGTCGTTGACCCCTCTGTAGA, the PBM binding z-score came to 2.87.
Take TTACCAGGGTGAGCTGAGGTCGTTGATCCAACTC: the PBM binding z-score was 1.24.
CCTACTGGGCCCTCAGGTCATTGATATCAACGTT registered a PBM binding z-score of 1.4.
ACTAGCAGGCTAAGGGTCACTCAAGATTAGTCCG yielded a PBM binding z-score of 3.47.
The same measure, in the same setting: for TCTTTTAGATCAGCAGGTTAAGAAAGCTGGCCAA the value was 0.563; for AGAATGAGGTTATTAAGTTCAGGGAATTGCGGTC, 2.35.
In turn, CGGCCTAGGTCAGGGCCAGTATAGGAGGAACGTT came in with a PBM binding z-score of 3.17.
Same read-out and setting: for ACTATTAGTTGACTGAGGGCAACCGATACGACGC the value was 1.41; for CATTACGGGTCACGAGGTTATAGCACGACGAGCG, 4.68.
The same measure, in the same setting: for CTACCAAGGTGAACAAGGTCATTGATTACTATTC the value was 3.53; for TCTGCTAGTTCAGTTGGTCAGCTAACGAGCTGCC, 0.778.
GCTAGTTGGTCAGTAAAAGGTCACAAACCGGTCG showed a PBM binding z-score of 3.91.
Take ATCGAGAGGTCGTGAGGTGAGTATACAGAAAGGC: the PBM binding z-score is 3.05.
For CGTCCAAGGTCAAACGTCAGTGAAGAGATGACGG, the PBM binding z-score stood at 5.22.
Sequence ATTTCTAGGTAACCAAGTTCAGTGAATGCCGAAC showed a PBM binding z-score of 1.49.
Sequence CGTCAAAGTTCACGGTAACGTAACAGAAAGCAGC showed a PBM binding z-score of 5.25.
On the same count and under the same terms, for TTACCAAGGTGAAAGGTCGTAGATGCACGCCTTG the value was 3.31; for ATATCTAGGTAACCAAGTTCAGTGAATGCCGAAC, 1.39.
As for ATCTCAAGGTAAAGTTCAGTGAAAGATCGATAGA, the PBM binding z-score is 2.97.
For CCTACTGGGCCATCAGGGCATTGATATCAACGTT, the PBM binding z-score was determined as 0.358.
CCTATGAGTTGACCATAAGGGCAACCGAAGCTCG displayed a PBM binding z-score of 1.72.
In turn, TCTGCTAGGTGAGTTGGTCAGCTAACGAGCTGCC returned a PBM binding z-score of 0.429.
On the same count and under the same terms, for GGAACGAGGGCAAAGTTGCTAGCATCTGTCGACG the value was 2.38; for ATCGCTAGGTAAGACTCAGTTCAGTGAAGAACGC, -0.283; for ATCTCAAGGTAACAAGTTCAGTGAAAGAGAGGAC, 2.08.
Take CCTTACGGCTCACTGACAGGTTATAGCATTTGGA: the PBM binding z-score worked out at 0.0996.
Same read-out and setting: for TCTATTGGTTGAAGGGCAACCGACGAGTCCGTTT the value was 1.55.
Same read-out and setting: as for TCTATTAGTTGAAGCGCAACCGACGAGTCCGTTT, the figure is 0.271.
The sequence CGCCCAAGGTCATAGGAGGTCAGTGAAGACAGAT showed a PBM binding z-score of 5.45.
ATATCTAGGTTAAGGGTCATTCAGGTTGGTTCGC registered a PBM binding z-score of 3.98.
On the same count and under the same terms, for CAAACTAGGTCACGAAAGGTCAAAGTAGAATGAC the value was 5.71; for ACTATTAGTTGACTTAGGGCAACCGGTACGACGC, 1.14; for CAAACTAGGTCAAAGTCAAAGTCGGTTTGTGCCA, 4.01.
In the case of CCTACTGGGCCATTCAGAGGTCATTTATCATATG, the PBM binding z-score came out at 2.79.
Consider TCATATAGGTAAATGCTAGGTTAAAGTCCGATCT, for which the PBM binding z-score is 0.735.
For TTACCAAGGTGAGGGTCGTTGATCCCTCTGTAGA, the PBM binding z-score came out at 1.45.
As for CCTAGCAGGCCAGGGTCAATCAAGCATTTCGCTT, the PBM binding z-score amounted to 2.72.
Still for that read-out and setting: for TCTCAAAGTTCAAAGGTAACGTAAGTATCCACAC the value was 5.15; for ATATGTAGGTTATCGGGTCATTTAGTTTGCGCAT, 2.56.

The test system of the next assay is RARb homodimer (NR concentration 270 nM). The description is as above. In short, it runs like this:
as §1
As for CATGCTAGGTCAATGGTCAGCTAAAGCAGCTCGC, the PBM binding z-score was determined as 3.11.
TTACCAAGGTGAAGGTCGTTGACCCCTCTGTAGA came in with a PBM binding z-score of 3.35.
In turn, TTACCAGGGTGAGCTGAGGTCGTTGATCCAACTC registered a PBM binding z-score of 1.24.
On the same count and under the same terms, as for CCTACTGGGCCCTCAGGTCATTGATATCAACGTT, the figure is 2; as for ACTAGCAGGCTAAGGGTCACTCAAGATTAGTCCG, 3.89.
TCTTTTAGATCAGCAGGTTAAGAAAGCTGGCCAA registered a PBM binding z-score of 0.0082.
AGAATGAGGTTATTAAGTTCAGGGAATTGCGGTC registered a PBM binding z-score of 2.35.
In the case of CGGCCTAGGTCAGGGCCAGTATAGGAGGAACGTT, the PBM binding z-score is 2.4.
Regarding ACTATTAGTTGACTGAGGGCAACCGATACGACGC, the PBM binding z-score stood at 1.72.
On the same count and under the same terms, as for CATTACGGGTCACGAGGTTATAGCACGACGAGCG, the figure is 4.22; as for CTACCAAGGTGAACAAGGTCATTGATTACTATTC, 3.82; as for TCTGCTAGTTCAGTTGGTCAGCTAACGAGCTGCC, 0.296.
GCTAGTTGGTCAGTAAAAGGTCACAAACCGGTCG showed a PBM binding z-score of 4.94.
Sequence ATCGAGAGGTCGTGAGGTGAGTATACAGAAAGGC returned a PBM binding z-score of 2.4.
Consider CGTCCAAGGTCAAACGTCAGTGAAGAGATGACGG, for which the PBM binding z-score stood at 3.94.
Still for that read-out and setting: for ATTTCTAGGTAACCAAGTTCAGTGAATGCCGAAC the value was 1.55.
CGTCAAAGTTCACGGTAACGTAACAGAAAGCAGC had a PBM binding z-score of 4.26.
In turn, TTACCAAGGTGAAAGGTCGTAGATGCACGCCTTG returned a PBM binding z-score of 2.48.
Same read-out and setting: as for ATATCTAGGTAACCAAGTTCAGTGAATGCCGAAC, the figure is 1.55; as for ATCTCAAGGTAAAGTTCAGTGAAAGATCGATAGA, 2.72; as for CCTACTGGGCCATCAGGGCATTGATATCAACGTT, 0.404.
The sequence CCTATGAGTTGACCATAAGGGCAACCGAAGCTCG came in with a PBM binding z-score of 1.98.
On the same count and under the same terms, as for TCTGCTAGGTGAGTTGGTCAGCTAACGAGCTGCC, the figure is -0.359.
In the case of GGAACGAGGGCAAAGTTGCTAGCATCTGTCGACG, the PBM binding z-score is 1.09.
ATCGCTAGGTAAGACTCAGTTCAGTGAAGAACGC came in with a PBM binding z-score of -0.147.
On to ATCTCAAGGTAACAAGTTCAGTGAAAGAGAGGAC, for which the PBM binding z-score was determined as 2.19.
CCTTACGGCTCACTGACAGGTTATAGCATTTGGA yielded a PBM binding z-score of 0.213.
The same measure, in the same setting: for TCTATTGGTTGAAGGGCAACCGACGAGTCCGTTT the value was 1.17; for TCTATTAGTTGAAGCGCAACCGACGAGTCCGTTT, -0.298; for CGCCCAAGGTCATAGGAGGTCAGTGAAGACAGAT, 5.6.
For the sequence ATATCTAGGTTAAGGGTCATTCAGGTTGGTTCGC, the PBM binding z-score amounted to 3.97.
In turn, CAAACTAGGTCACGAAAGGTCAAAGTAGAATGAC displayed a PBM binding z-score of 5.89.
With ACTATTAGTTGACTTAGGGCAACCGGTACGACGC, the PBM binding z-score worked out at 1.12.
In turn, CAAACTAGGTCAAAGTCAAAGTCGGTTTGTGCCA yielded a PBM binding z-score of 3.06.
In turn, CCTACTGGGCCATTCAGAGGTCATTTATCATATG showed a PBM binding z-score of 3.73.
The sequence TCATATAGGTAAATGCTAGGTTAAAGTCCGATCT displayed a PBM binding z-score of 0.967.
Sequence TTACCAAGGTGAGGGTCGTTGATCCCTCTGTAGA gave a PBM binding z-score of 0.945.
On to CCTAGCAGGCCAGGGTCAATCAAGCATTTCGCTT, for which the PBM binding z-score came out at 2.92.
For the sequence TCTCAAAGTTCAAAGGTAACGTAAGTATCCACAC, the PBM binding z-score came to 4.13.
On to ATATGTAGGTTATCGGGTCATTTAGTTTGCGCAT, for which the PBM binding z-score was 3.08.
